Measurements as given in PubChem BioAssay AID1224853 (National Center for Advancing Translational Sciences (NCATS), 2016).
Results filed as inconclusive are left out. Active and inactive are the calls of the source. The call rests on the fitted dose curve; in most records, active means well fitted inhibition curve with a large enough effect; inconclusive means small, poorly fitted or top-dose-only effect; inactive means no such curve, though single readings can be large or run the other way.

Assay: Confirmation assay for measurement of the activity of small molecule inhibitors on Zika virus induced Caspase-3 activity in human astrocytoma cells
Details: SNB-19 ZIKV-induced caspase-3/7, luminescence, 6 h; series mostly up to 46.1 µM; activity change, negative = inhibition: at the top concentration
Description: National Center for Advancing Translational Sciences [NCATS] Johns Hopkins University School of Medicine Florida State University Assay Overview: Increase in the Caspase-3 activity indicates an activation of apoptosis cell death pathway caused by Zika virus infection in certain types of neuronal cells including human neural progenitor cells (hNPCs), astrocytes, and astrocytoma cell line (SNB-19). This cell-based caspase-3 activity assay measures the increased caspase-3 activity in the astrocytoma cell line (SNB-19) after a 6-hour Zika virus infection with a luminescence readout. A decrease in the luminescence signal in this assay by small molecule treatment indicates an inhibitory effect of that small molecule on the Zika virus induced caspase-3 activity that may correlate with its effect on reduction of Zika virus caused cell death.
Assay Protocol Summary: The medium for SNB-19 cells is composed of RPMI 1640 (ATCC, Cat.# 30-2001), 10% fetal bovine serum (FBS) (GE healthcare Life Sciences, Cat.# SH30071.03), and 1% Pen/Strep (Gibco, Cat.# 15140-122). A Caspase-Glo 3/7 assay kit (catalog number G8092; Promega, Madison, WI) was used to detect caspase-3 activity induced by Zika virus infection in human cells. The reagent mixture was reconstituted as described in the protocol from the manufacturer. Polystyrene tissue culture treated and PDL coated white plates were obtained from Greiner Bio-One (Monroe, NC). Cells were seeded in 384- or 1536-well assay plates and cultured at 37 C with 5% CO2 for 16 to 20 hours. The typical cell seeding density in the 1536-well plate assay is 250 cells/well in 3ul medium for SNB-19 cells in tissue culture treated plates. Compounds were added to cells and incubated for one hour before addition of ZIKV solution to cells (2 FFU/cell). After incubation at 37 C with 5% CO2 for 6 hours, the reagent mixture of Caspase-Glo 3/7 assay kit was added to each well, followed by incubation at room temperature for 30 minutes. The luminescence intensity of the assay plates was measured using a ViewLux plate reader (PerkinElmer). Data were normalized by using the cell-containing wells without ZIKV as a negative control (0% induction of caspase 3/7 activity) and wells containing ZIKV infected cells (Caspase-3 activity induced) as a positive control (100% induction of caspase 3 activity). The percentage inhibitions of the increased Caspase-3 activity by small molecule inhibitors were then calculated.

Row | SMILES | activity change, negative = inhibition | Potency
1 | COP(=S)(OC)SCN1C(=O)c2ccccc2C1=O | -5.52% (inactive) | 
2 | S=C(SSC(=S)N1CCCCC1)N1CCCCC1 | -16.3% (inactive) | 
3 | Oc1ccc([C@H]2CNCc3c2ccc(O)c3O)cc1O | 9.68% (inactive) | 
4 | CC(C)[C@H]1C(=O)N[C@H](CO)Cc2c[nH]c3cccc(c23)N1C | 2.51% (inactive) | 
5 | Cc1ccc([N+](=O)[O-])[c]2c1[O][Hg]2 |  | 10.9 µM (active)
6 | COC1(CS(=O)c2ccccc2)CCN(CCc2c[nH]c3ccc(F)cc23)CC1 (centres undefined) | 12.7% (inactive) | 
7 | O=C1C=CC[C@@H]2[C@H]3CCCN4CCC[C@@H](CN12)[C@@H]34 | 18.5% (inactive) | 
8 | O=c1c2ccccc2[se]n1-c1ccccc1 |  | 17.3 µM (active)
9 | O=C(Nc1ccc(Br)cc1)c1cc(Br)cc(Br)c1O |  | 6.9 µM (active)
10 | O=C1CCC[C@@H]2[C@H]3CCCN4CCC[C@@H](CN12)[C@@H]34 | 1.01% (inactive) | 
11 | CC(O)CN1CCN(CC(=O)[O-])CCN(CC(=O)[O-])CCN(CC(=O)[O-])CC1.[Gd+3] (centres undefined) | 11.9% (inactive) | 
12 | CC(C)[N+](C)(CCC(C(N)=O)(c1ccccc1)c1ccccc1)C(C)C | 1.37% (inactive) | 
13 | CC(C)N[C@@H]1CCn2c(=O)[nH]c3cccc(c32)[C@@H]1O | -1.27% (inactive) | 
14 | O=S(=O)(CC1CS1)c1ccc(Oc2ccccc2)cc1 (centres undefined) | -24.8% (inactive) | 
